AF4-AF9 inh = blocks AF4 peptide binding to human AF9; AlphaScreen, biotin-AF4 peptide binding to FLAG-AF9; hit rate 0.47% among 350,000; AID 651704; inhibition, % at 10 µM;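 active means every replicate reaching a set inhibition limit, whatever the replicate mean, cut at about 25% in these data; inconclusive means mean inhibition reaches that limit but some replicates miss it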
N-glyco inh = blocks N-linked glycosylation in D54 reporter cells; D54 ERlucT glycosylation luciferase reporter, 24 h; percent of 100 nM tunicamycin response; reporter increase, % at 12.5 µM; hit rate 0.23% among 360,000;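 active means mean luciferase reporter signal, scaled so untreated is 0 and the glycosylation-blocking control 100, at or above a set limit in every replicate; inconclusive means mean reaches the limit but not every replicate does; inactive means mean below the limit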;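 further: luciferase carries N-glycosylation sites so blocking glycosylation raises the light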
CASP6 VEID inh = blocks human caspase-6 cleavage activity | P55212 | purified caspase-6, Z-VEID-R110 cleavage fluorescence | inhibition, % at 12.5 µM | hit rate 0.53% among 350,000;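 active means mean inhibition across replicates at least about 35%, with every replicate also reaching that limit, limit read from the data; inconclusive means only one of the two criteria met; inactive means neither criterion met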
RAD52 inh = blocks human RAD52 DNA annealing. P43351. recombinant RAD52 DNA annealing, FRET fluorescence. inhibition, % at 18.7 µM. hit rate 0.46% among 360,000. AID 651710;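 active means every replicate showing at least 50% inhibition; inconclusive means mean inhibition at least 50% but not in every replicate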
RAD54 branch = RAD54 (human) branch migration inhibition. inhibition, % at 10.4 µM. RAD54 Holliday junction branch migration, FAM/BHQ fluorescence. Q92698. hit rate 0.14% among 360,000. AID 602329;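 active means mean normalized replicate activity at least 40 and at least half of replicates scoring 40 or more; inconclusive means only one of the two criteria met; inactive means mean below 40 and under half of replicates reaching 40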;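 further: inhibitors cause a drop in the FAM fluorescence signal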
Target sequence (Q92698 whole entry, looked up): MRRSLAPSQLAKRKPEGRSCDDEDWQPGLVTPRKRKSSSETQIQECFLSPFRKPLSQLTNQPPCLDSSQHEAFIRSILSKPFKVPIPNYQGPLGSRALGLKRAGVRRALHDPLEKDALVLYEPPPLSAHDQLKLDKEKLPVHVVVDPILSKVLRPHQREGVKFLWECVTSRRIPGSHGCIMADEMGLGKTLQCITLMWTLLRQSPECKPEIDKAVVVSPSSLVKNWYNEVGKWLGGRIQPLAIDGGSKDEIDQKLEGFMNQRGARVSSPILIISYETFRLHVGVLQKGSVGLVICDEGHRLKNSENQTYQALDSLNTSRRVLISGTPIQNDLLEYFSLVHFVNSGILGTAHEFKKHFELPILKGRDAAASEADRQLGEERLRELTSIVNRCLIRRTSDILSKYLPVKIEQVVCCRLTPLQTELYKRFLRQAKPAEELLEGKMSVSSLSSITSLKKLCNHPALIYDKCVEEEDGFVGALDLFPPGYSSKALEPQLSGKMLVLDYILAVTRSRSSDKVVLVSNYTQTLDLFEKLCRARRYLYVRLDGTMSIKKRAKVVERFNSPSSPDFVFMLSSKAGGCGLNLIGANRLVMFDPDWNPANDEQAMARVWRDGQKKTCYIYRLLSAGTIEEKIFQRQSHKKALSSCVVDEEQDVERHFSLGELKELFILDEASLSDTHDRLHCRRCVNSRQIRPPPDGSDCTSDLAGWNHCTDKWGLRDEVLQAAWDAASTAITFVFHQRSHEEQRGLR
A number is an active result; . = inactive; ? = inconclusive; / = not tested or not shown. Rows were chosen to be rich in hits. Some 1.2% of all compounds tested hit in one or more screens of this group.

SMILES | AF4-AF9 inh | N-glyco inh | CASP6 VEID inh | RAD52 inh | RAD54 branch
COc1cc(C2C(C#N)=C(N)Oc3cc(O)ccc32)cc(OC)c1OC (centres undefined) | / | 46 | / | / | .
O=C(NC[C@H]1CC[C@@H]2[C@@H](CN2S(=O)(=O)c2ccccc2[N+](=O)[O-])O1)Nc1ccccc1 | . | / | . | . | /
C[C@@H]1CN([C@@H](C)CO)C(=O)Cc2cc(NC(=O)CCCN(C)C)ccc2O[C@H]1CN(C)Cc1ccc(C(=O)Nc2ccccc2N)cc1 | 31 | / | . | 83 | /
CCOC(=O)[C@]12CCCC=C1N(Cc1ccccc1)C(=O)[C@H](CC(=O)NCC13CC4CC(CC(C4)C1)C3)C2 | . | / | . | . | /
C=CCN=c1scc(-c2ccc(F)cc2)n1/N=C/c1ccccn1 | . | . | . | . | /
COc1ccc(NC(=O)Nc2ccc3c(c2)C(=O)N([C@@H](C)CO)C[C@H](C)[C@H](CN(C)Cc2ccccc2)OCCCC[C@H](C)O3)cc1 | . | / | . | 56.8 | .
O=C(O)C1Sc2[nH]c(=O)sc2C2c3ccc(O)cc3OC(=O)C12 (centres undefined) | . | . | 57.7 | . | .
COc1ccc(-n2c(C)c(C(C)=O)c(C(C)=O)c2C)cc1 | . | . | 39 | . | .
COc1cc(/C=N/O)ccc1OCc1ccc(Cl)cc1 | . | / | . | . | /
Cn1cnc(S(=O)(=O)Nc2ccccc2N2CCOCC2)c1 | . | . | . | . | .
Cc1ccc(N2C(=O)c3ccccc3[C@](C)(C(=O)O)[C@@H]2c2ccc(CO)cc2)nc1 | . | / | . | . | .
Clc1ccccc1/C=N/N1CCN(Cc2ccccc2)CC1 | 34 | . | . | . | .
COc1ccc2sc(N(CCN(C)C)C(=O)/C=C/c3cccs3)nc2c1 | 33 | . | . | . | /
COC(=O)C[C@H]1CC[C@H]2[C@@H](COc3ccc(NC(=O)NCc4ccccc4)cc3C(=O)N2C)O1 | . | / | . | . | /
CCOc1cccc(C(=O)Nc2cccc(-c3nnc(-c4ccccc4)o3)c2)c1 | . | . | . | . | .
COC(=O)c1cccc(NC(=O)c2ccc(OC)c(Cl)c2)c1 | . | . | . | . | .
COC(=O)C1C(O)C(C)C(O)C(C)(O)/C=C\C=C(/C)C(=O)Nc2c(C)c(OC(C)=O)c3c(c2O)C(=O)C(C)=C2OCOC(=C23)/C(C)=C/C(C)(O)C(O)C(C)C1O (centres undefined) | . | . | 56.9 | . | .
CC(=O)N1CCc2c(sc(NC(=O)c3ccc([N+](=O)[O-])o3)c2C#N)C1 | . | . | 38 | . | .
O=C1C(NS(=O)(=O)c2cccs2)=C(N2CCOCC2)C(=O)c2ccccc21 | . | . | . | . | .
O=c1cc(-c2ccc(O)cc2)oc2c(-c3c(O)cc(O)c4c(=O)cc(-c5ccc(O)cc5)oc34)c(O)cc(O)c12 | . | . | . | . | .
O=S(=O)(c1ccc(F)cc1)c1snnc1-c1ccccc1 | . | . | 43 | . | /
COc1ccc2c3c([nH]c2c1)[C@H](CO)N(C(=O)NC(C)C)CC31CN(C(=O)NC2CCCC2)C1 | . | / | / | / | /
CC(=O)N1[C@@H]2c3ccc(-c4ccccc4F)c(=O)n3C[C@@H]2[C@@H](CO)[C@@H]1C(=O)NCC1CC1 | . | / | . | . | .
C[C@@H]1CN([C@H](C)CO)C(=O)c2cc(NC(=O)Nc3ccccc3)ccc2O[C@@H](C)CCCCO[C@H]1CN(C)S(=O)(=O)c1ccc(Cl)cc1 | . | / | . | . | .
CO[C@H]1CN(C)C(=O)c2ccc(NC(=O)c3cccc(F)c3)cc2OC[C@@H](C)N(CC2CC2)C[C@@H]1C | . | / | . | . | .
SMILES | AF4-AF9 inh | N-glyco inh | CASP6 VEID inh | RAD52 inh | RAD54 branch
Cc1ccc(C(=O)O)cc1NC(=S)NC(=O)c1ccc(COc2ccccc2)cc1 | . | . | 38 | . | .
CSCCC(NC(=O)OCc1ccccc1)C(=O)NC(Cc1c[nH]c2ccccc12)C(=O)O (centres undefined) | . | / | . | . | /
COCC(=O)N1CC2(C1)CN(C(=O)Nc1ccccc1F)[C@@H](CO)c1[nH]c3cc(OC)ccc3c12 | . | / | . | . | /
Cc1[nH]c2ccccc2c1/C=N/NC(=O)c1cc(-c2ccccc2)n[nH]1 | . | . | . | . | .
O=C(O)c1ccccc1/C=N/NC(=O)c1cc(-c2ccco2)nc2ccccc12 | . | . | 61 | . | .
Cc1noc(C)c1NC(=O)N[C@H]1C=C[C@H](CC(=O)Nc2ccccc2)O[C@H]1CO | . | / | . | . | .
COc1ccc(C(=O)/C=C2/C(=O)Nc3ccccc32)c(OC)c1 | . | 33 | . | . | /
Cc1ccc(S(=O)(=O)Nc2ccc3c(c2)C(=O)N(C)[C@H]2CC[C@H](CC(=O)O)O[C@@H]2CO3)cc1 | . | / | . | . | .
Cc1cc(C(=O)Nc2cccc3c2O[C@@H](CN(C)S(=O)(=O)c2cn(C)cn2)[C@H](C)CN([C@@H](C)CO)C3=O)n(C)n1 | . | / | . | . | .
COc1cc(CCNC2=CC(=O)c3ncccc3C2=O)ccc1O | . | . | 91 | . | /
C#CCOCCOCCOCCNc1nc(N2CCN(C(=O)[C@H](CCCCN)n3cc([C@@H](N)C(C)CC)nn3)CC2)nc(N2CCN(C(=O)[C@H](Cc3cc4ccccc4[nH]3)n3cc([C@@H](N)CC(C)C)nn3)CC2)n1 (some centres undefined) | / | . | / | / | 60
CN1/C(=C/C=C(/C#N)C(N)=O)C(C)(C)c2ccccc21 | / | 26 | / | / | .
CCC(=O)N(C)C[C@H]1Oc2cc(C#CC3CCCC3)ccc2S(=O)(=O)N([C@@H](C)CO)C[C@H]1C | . | / | . | . | .
OCCCN=c1cc(-c2ccccc2)oc2ccc(Cl)cc12 | / | 58 | / | / | /
COc1ccc(C(=O)/C=C2/C(=O)Nc3ccccc32)cc1OC | . | 29 | . | . | .
CC(=O)OCC1=C(C(=O)O)N2C(=O)[C@@H](NC(=O)Cc3cccs3)[C@H]2SC1 | . | . | . | . | .
COc1ccc(CCNC(=O)c2cc3cccc(OC)c3oc2=O)cc1OC | . | . | 44 | . | .
C/C=C/c1ccc2c(c1)O[C@@H](CN(C)Cc1ccncc1)[C@H](C)CN([C@@H](C)CO)S2(=O)=O | . | / | . | . | .
Cc1[nH]c2ccccc2c1/C=N/NC(=O)c1cc(-c2ccncc2)nc2ccccc12 | . | 37 | . | . | .
Oc1c(C(Nc2ccccn2)c2cccnc2)cc(Cl)c2cccnc12 (centres undefined) | 42.8 | . | . | . | /
COC(=O)C[C@@H]1CC[C@H]2[C@@H](COc3ccc(NC(=O)NCc4ccccc4)cc3C(=O)N2C)O1 | / | / | / | / | .
O=S(=O)(O)c1cccc2cccc(Nc3ccccc3)c12 | . | . | 56 | . | .
COc1ccc(S(=O)(=O)N2CCCCN3[C@@H](CO)[C@@H](c4ccc(C5=CCCCC5)cc4)[C@@H]3C2)cc1 | . | / | . | 50 | .
COc1ccc(O)c(/C=N/n2c(-c3ccco3)csc2=Nc2cccnc2)c1 | / | . | / | / | /
COCCn1c(=N)c(C(=O)NCCc2ccc(OC)cc2)cc2c(=O)n3cccc(C)c3nc21 | / | . | / | / | /
SMILES | AF4-AF9 inh | N-glyco inh | CASP6 VEID inh | RAD52 inh | RAD54 branch
COc1ccc2c3c(n(C)c2c1)[C@@H](CO)N(C(=O)Nc1ccc(F)cc1)CC31CCN(Cc2cccnc2)CC1 | 39 | / | / | / | /
C=CCOc1ccc(C(=O)/C=C2/C(=O)Nc3ccccc32)cc1 | . | . | . | . | .
Cc1cccc(S(=O)(=O)N2CCCCN3[C@H](CO)[C@@H](c4ccc(-c5ccccc5)cc4)[C@H]3C2)c1 | . | / | . | 53 | .
CCOc1ccc(N2CC(C(=O)NCC(=O)Nc3ccc(F)c(F)c3F)CC2=O)cc1 (centres undefined) | . | . | 44 | . | .
Cc1noc(C)c1NC(=O)N(C)C[C@H]1Oc2cc(C#CCC3CCCC3)ccc2S(=O)(=O)N([C@H](C)CO)C[C@@H]1C | . | / | . | . | .
Cc1ccc[n+](-c2[nH]c(=O)sc2/C=N/NC(=O)c2ccccc2[O-])c1 | . | . | 35.2 | . | /
O=C(Nc1ccc2c(c1)OCO2)N1[C@@H]2CNC[C@H]1C2c1ccc(/C=C/c2ccccc2)cc1 (some centres undefined) | . | / | . | 60 | /

High-throughput results from PubChem.
